Data as given in paper PMC5489143, “One ligand, two regulators and three binding sites: How KDPG controls primary carbon metabolism in Pseudomonas”.

Biological target: T1, RccR-His (Pseudomonas fluorescens SBW25, UniProt A0ACD4XSS6 1-288)
Experiment: SPR (ReDCaT); SPR ReDCaT, 10 mM HEPES pH 7.4, 300 mM NaCl, 3 mM EDTA, 0.05% Tween-20, 25 C; high values mean tight binding
Settings: protein: recombinant; tags: C-terminal His (pET42b), not removed; chain copies: 2; label: captured on SA chip through 20-nt ReDCaT single-stranded 3' overhang of strand 2; dsDNA, one strand shown

Sequence	binding signal
CATGTAGTATGCCCAACCGTGCACTACATA	55.1 %Rmax
GATGTAGTGCTTGAAAAAAAGCACTACAAA	82.8 %Rmax
CGGTAGTAGTGCGCAACTTTCTACTACAAA	35.9 %Rmax
ATGTAGGGTCCGCCGAAGACCACTACCT	3.18 %Rmax
AATGTAGCCCCTTTTTTCAGCCCCTACATG	6.22 %Rmax
TATGTAGTGAGCAAAAATAATCACTACATA	59.1 %Rmax
CTTGTAGTTAATTTTTCGTCACCCGTCATA	8.34 %Rmax
CTTGTAGTATAACTACAAGCTTGCTACATC	158 %Rmax
CTTGTGTAGTTTTACTACTCGTATATACAT	126 %Rmax

Biological target: T1, RccR-His
Experiment: SPR (ReDCaT); KDPG 0 uM; SPR ReDCaT, 10 mM HEPES pH 7.4, 300 mM NaCl, 3 mM EDTA, 0.05% Tween-20, 25 C; high values mean tight binding
Settings: protein: recombinant; tags: C-terminal His (pET42b), not removed; chain copies: 2; label: captured on SA chip through 20-nt ReDCaT single-stranded 3' overhang of strand 2; dsDNA, one strand shown

Sequence	binding signal
GATGTAGTGCTTGAAAAAAAGCACTACAAA	67.2 %Rmax
CTTGTAGTATAACTACAAGCTTGCTACATC	161 %Rmax
CTTGTGTAGTTTTACTACTCGTATATACAT	121 %Rmax

Biological target: T1, RccR-His
Experiment: SPR (ReDCaT); KDPG 1 uM; SPR ReDCaT, 10 mM HEPES pH 7.4, 300 mM NaCl, 3 mM EDTA, 0.05% Tween-20, 25 C; high values mean tight binding
Settings: protein: recombinant; tags: C-terminal His (pET42b), not removed; chain copies: 2; label: captured on SA chip through 20-nt ReDCaT single-stranded 3' overhang of strand 2; dsDNA, one strand shown

Sequence	binding signal
GATGTAGTGCTTGAAAAAAAGCACTACAAA	104 %Rmax
CTTGTAGTATAACTACAAGCTTGCTACATC	152 %Rmax
CTTGTGTAGTTTTACTACTCGTATATACAT	116 %Rmax

Biological target: T1, RccR-His
Experiment: SPR (ReDCaT); KDPG 10 uM; SPR ReDCaT, 10 mM HEPES pH 7.4, 300 mM NaCl, 3 mM EDTA, 0.05% Tween-20, 25 C; high values mean tight binding
Settings: protein: recombinant; tags: C-terminal His (pET42b), not removed; chain copies: 2; label: captured on SA chip through 20-nt ReDCaT single-stranded 3' overhang of strand 2; dsDNA, one strand shown

Sequence	binding signal
GATGTAGTGCTTGAAAAAAAGCACTACAAA	119 %Rmax
CTTGTAGTATAACTACAAGCTTGCTACATC	125 %Rmax
CTTGTGTAGTTTTACTACTCGTATATACAT	86.8 %Rmax

Biological target: T1, RccR-His
Experiment: SPR (ReDCaT); KDPG 100 uM; SPR ReDCaT, 10 mM HEPES pH 7.4, 300 mM NaCl, 3 mM EDTA, 0.05% Tween-20, 25 C; high values mean tight binding
Settings: protein: recombinant; tags: C-terminal His (pET42b), not removed; chain copies: 2; label: captured on SA chip through 20-nt ReDCaT single-stranded 3' overhang of strand 2; dsDNA, one strand shown

Sequence	binding signal
GATGTAGTGCTTGAAAAAAAGCACTACAAA	121 %Rmax
CTTGTAGTATAACTACAAGCTTGCTACATC	105 %Rmax
CTTGTGTAGTTTTACTACTCGTATATACAT	29.9 %Rmax
